Screens (PubChem BioAssay)
Sampled rows, rich in hits. Any-hit rate of the full collection: about 2.3%.
M1 ag = human M1 muscarinic receptor agonism | P11229 | CHO-K1 hM1, Fluo-8 calcium fluorescence, agonist mode; 0% DMSO, 100% acetylcholine EC100 | activation, % at 3 µM | 360,000 compounds, 0.33% hits | AID 588814;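 active = activation above the run's mean compound activation plus 3 SD, cut at about 16% in these data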;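 also: peak over basal fluorescence ratio within a 140 s kinetic read after compound addition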
Target sequence (P11229 whole entry, looked up): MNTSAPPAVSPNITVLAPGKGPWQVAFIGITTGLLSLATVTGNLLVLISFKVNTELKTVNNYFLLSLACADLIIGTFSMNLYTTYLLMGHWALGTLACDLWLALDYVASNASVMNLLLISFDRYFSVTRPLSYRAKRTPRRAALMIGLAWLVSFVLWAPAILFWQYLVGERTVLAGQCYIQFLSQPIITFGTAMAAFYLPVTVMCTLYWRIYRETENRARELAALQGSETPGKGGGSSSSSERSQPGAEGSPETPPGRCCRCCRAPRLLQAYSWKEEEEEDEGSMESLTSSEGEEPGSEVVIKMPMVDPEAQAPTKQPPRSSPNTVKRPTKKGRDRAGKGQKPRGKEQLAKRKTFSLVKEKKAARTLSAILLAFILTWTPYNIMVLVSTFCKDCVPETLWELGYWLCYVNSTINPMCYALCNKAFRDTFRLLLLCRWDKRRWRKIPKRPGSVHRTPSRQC
CHO-K1 Ca PAM = counter-screen for M1 PAMs: effect in parental CHO-K1 cells. ATP EC20, Fluo-8 calcium fluorescence; 0% at ATP EC20, 100% at ATP max. activation, % at 3 µM. 360,000 compounds, 0.02% hits;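 active = activation above the run cutoff, the mean activation of all test compounds plus 3 SD, cut at about 40% in these data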;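 also: peak over basal fluorescence ratio in a 140 s read after ATP addition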
CHO-K1 Ca ag = M1 agonist counterscreen hit in parental CHO-K1 cells; activation, % at 3 µM; Fluo-8 calcium fluorescence; scaled to maximal ATP response, vehicle zero; 360,000 compounds, 0.48% hits; AID 602248; in the data active = activation above about 15%;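 also: untransfected CHO-K1 host cells lacking M1 receptor as counterscreen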
M1 antag = antagonists of human M1 muscarinic receptor; P11229; CHO-K1 hM1, Fluo-8 calcium fluorescence, ACh EC80 antagonist; inhibition, % at 3 µM; 360,000 compounds, 1.3% hits; AID 588852;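 active = percent inhibition above its own plate's cutoff, namely the mean of that plate's compound wells plus 3 SD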;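 also: peak over basal fluorescence ratio during 140 s after agonist addition; 0% = ACh EC80 plus DMSO and 100% = DMSO alone without agonist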
M1 PAM = potentiates human M1 receptor response to acetylcholine | P11229 | CHO-K1 hM1, Fluo-8 calcium fluorescence, ACh EC20; 0% = ACh EC20, 100% = maximal ACh | activation, % at 3 µM | 360,000 compounds, 0.088% hits; in the data active = activation above about 19%, passing the limit was not always enough
CHO-K1 Ca antag = counter-screen for M1 antagonists: effect in parental CHO-K1 cells | ATP-induced calcium, Fluo-8 fluorescence | inhibition, % at 3 µM | 360,000 compounds, 0.6% hits | AID 602250;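 active = inhibition above a per-plate cutoff, the plate's mean sample inhibition plus 3 SD, cut at about 24% in these data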;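 also: 0% = DMSO plus EC80 ATP and 100% = DMSO alone without ATP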
The depositor's hits bear a star; . = not tested or not shown.

SMILES	M1 ag	CHO-K1 Ca PAM	CHO-K1 Ca ag	M1 antag	M1 PAM	CHO-K1 Ca antag
O=C(Nc1ccccc1F)c1c[nH]c(=O)[nH]c1=O	-3.4	-3.9	0.1	39.5*	-11.9	-9.3
O=C(O)c1c(-c2ccccc2)c2oc3ccccc3c2[nH]c1=O	-2.2	-5.2	0.1	7.3	-3.8	28.9*
COc1ccccc1C(CNC(=O)c1cccc(S(=O)(=O)N2c3ccccc3CC2C)c1)N(C)C (stereo unspecified)	-8.2	11.3	1.0	98.6*	-25.9	-25.0
C#Cc1cccc(Nc2nc(NCc3ccccc3OC)nc3ccsc23)c1	-2.5	-3.1	9.7	34.6*	-17.8	11.4
N#Cc1ccc(CSc2ccc(S(=O)(=O)N3CCCCCC3)cn2)cc1	-5.0	9.3	0.5	22.7	-17.9	3.8
C#CCOCCOCCOCCNc1nc(N2CCN(C(=O)CCCCCCCCCCNC(=O)[C@H](CCCCN)n3cc(CCCC(=O)O)nn3)CC2)nc(N2CCN(C(=O)CCCCCCCCCCNC(=O)[C@@H]([C@H](C)O)n3cc(C)nn3)CC2)n1	5.8	7.9	1.3	-16.6	13.5	-17.4
CCOC(=O)C1CCCN(C(=O)c2cc(-c3ccco3)nc3ccccc23)C1 (stereo unspecified)	25.3*	14.9	1.7	-11.6	-5.0	-15.2
O=c1cc(O)c2c(=O)n(C3CCCCC3)c3ccccc3c2o1	-3.1	12.1	0.0	-7.4	4.7	-0.6
Fc1cc(Cl)ccc1Nc1nc(NCc2ccccc2)nc2ccsc12	-2.5	14.3	1.4	-0.9	-4.4	-8.2
CCOc1cc(/C=C(\C#N)C(=O)NCc2cccnc2)ccc1O	-3.4	-14.8	9.2	-5.8	12.2	32.5*
Cc1ccc(C(C)C)c(OCCN(C)C)c1	-2.8	3.2	0.7	57.1*	-18.7	-18.2
COc1ccc(C(=O)c2[nH]c(N)c(C(=O)NCCc3c[nH]c4ccccc34)c2-c2ccccc2Br)cc1	.	15.5	6.4	.	.	-1.2
CCN(CC)S(=O)(=O)c1ccc(NC(=O)c2cc(-c3cccs3)nc3ccccc23)cc1	-3.4	15.2	2.3	16.1	-7.2	1.2
CN1CCN(CCc2nc3cc(NC(=O)c4ccco4)ccc3n2C)CC1	-3.0	14.6	0.4	-10.9	11.3	-15.6
COc1ccccc1CNc1nc(NCc2ccccc2)nc2ccsc12	6.0	-15.8	3.3	25.7	-13.8	24.0*
CCCS(=O)(=O)NC(=O)C1(C)CCN(C(=O)c2ccccc2Br)C1 (stereo unspecified)	3.1	15.5	0.3	-26.8	26.6*	1.5
NC(=O)NC(CC(=O)NNC(=O)c1ccccn1)c1ccccc1Cl (stereo unspecified)	-1.5	19.2	1.3	-4.5	6.6	7.7
CC(CN1CCCCC1)OC(=O)C(C)(c1ccccc1)c1ccccc1 (stereo unspecified)	-4.0	19.1	0.6	88.7*	-20.7	-6.5
COc1ccc(C(O)(CCN2CCCCC2)C2CCCCC2)cc1 (stereo unspecified)	-8.8	-3.9	-0.3	101.2*	-27.4	3.1
COc1ccc(S(=O)(=O)N2CCOCC2)cc1NC(=O)c1ccc2c(c1)OCO2	-2.1	1.5	2.3	-4.9	5.9	-8.2
Cc1cc(C(=O)COC(=O)c2ccc(O)cc2O)c(C)n1-c1ccc(OC(F)F)cc1	0.9	-24.0	2.6	27.1	-10.8	28.8*
O=S(=O)(c1cc(F)ccc1F)N1CCC2(CC1)OCCN2S(=O)(=O)c1cccs1	3.1	-3.5	5.0	4.4	-4.5	-5.1
CCOC(=O)CN(C(=O)CNC(=O)c1ccco1)C(C(=O)NC1CCCCC1)c1cccs1 (stereo unspecified)	-0.9	16.2	2.5	-0.6	2.4	-13.5
COc1ccc(-c2c[n+](CC(=O)N3c4ccccc4Sc4ccccc43)c3n2CCC3)cc1	-8.0	12.9	0.0	86.2*	-26.5	-11.6
CC1CCCN(CCCN2C(=O)C3C(C(=O)Nc4cccc(Cl)c4)C4C=CC3(O4)C2C(=O)NC2CCCCC2)C1 (stereo unspecified)	-8.0	-11.1	0.0	-8.1	11.2	-0.4
Cc1cc(OCC(=O)Nc2ccc(CN3CCOCC3)cc2)ccc1Cl	-1.1	-10.6	12.3	3.9	4.6	11.8
Cc1ccccc1CN1CCN(CC2CC3C=CC2C3)CC1 (stereo unspecified)	-5.6	-3.3	0.3	54.0*	-21.4	4.2
